Reference: PubChem BioAssay (EPA / NIEHS)
Activity calls are given as the source filed them. How the source made its calls: active means hit-call score of the fitted dose curve at least 0.9, where 1 is the maximum; inactive means score below 0.9.

Read-out: Signal transducer and activator of transcription 3 (Homo sapiens) (UniProt P40763)
Test: LTEA_HepaRG_STAT3: Life Technologies and Expression Analysis (LTEA) Assay for Signal transducer and activator of transcription (STAT3) using HepaRG (AID 2283529)
Settings: mRNA level, 48 h; actives raise or lower the signal
Method: LTEA_HepaRG is a cell based, multiplexed-readout assay that uses HepaRG, a human liver cell line, with measurements taken at 48 hours after chemical dosing on a 96-well plate.LTEA_HepaRG_STAT3 is one of 102 assay component(s) measured in the LTEA HepaRG cell culture assay. It is a marker of Cell proliferation, survival, death.Data from the assay component LTEA_HepaRG_STAT3 was analyzed into 1 endpoint. This assay endpoint, LTEA_HepaRG_STAT3, was analyzed with bidirectional fitting relative to DMSO as the negative control and baseline of activity. Using a type of inducible reporter, measures of mRNA induction for gain or loss-of-signal activity can be used to understand regulation of transcription factor activity. To generalize the intended target to other relatable targets, this assay endpoint is annotated to the dna binding intended target family, where the subfamily is stat protein.
A total of 1060 chemcials from the ToxCast library were tested in eight-point concentration-response experiments. Cell culture and cytotoxicity assays were conducted at Thermo Fisher Scientific's Custom Services facility (Madison, WI). A single lot of human HepaRG cells (Thermo Fisher Scientific, Frederick, MD) was used for the cell culture experiments. 96-well format collagen type I coated plates of human HepaRG cells were prepared using established methods. Briefly, cryopreserved HepaRG cells were thawed, plated at a density of approximately 100,000 cells/well in HepaRG Thaw, Plate, and General Purpose media (HPRG770, Thermo Fisher Scientific), and incubated for 48 hours. 0.5% DMSO was selected as vehicle control to balance the requisite need of DMSO in HepaRG cultures to maintain differentiation (for example, baseline metabolism, proportions of hepatocytes vs. cholangiocytes), while enabling further hepatic receptor pathway activation (for example, PXR and CAR) in response to chemical exposure. 48 hours after plating, the culture medium was replaced with HepaRG Serum-Free Incudtion Media. Cells were exposed to each test chemical in duplicate and maintained in CO2 incubators for another 48 hours. Chemical plates were thawed to room temperature and 200x concentrations of treatment groups were prepared. 8-point conentration-reponse curves were made with the highest exposure at 100 uM, followed by half-log dilutions, all in 0.5% DMSO. Each test plate contained variouse controls, induction positive controls (1mM phenobarbital), cytotoxicity positive controls ([…] aflatoxin B1), vehicle controls (0.5% DMSO), and total lysis controls (0.5% DMSO). Cell morphology images were taken using an Essen IncuCyte FLR automated microscope, with six 96-well plates imaged in about 24 minutes. Images were captured and exported and JPEG files. Spent culture media was transfered to black-well plates for the LDH assay, and remaining media was sorted at -80 C for later use. Cells were treated with RLT buffer and frozen until shipped for gene expression analysis. Total RNA was isolated from the cell suspension in 75 uL of Buffer RLT (Qiagen, Germantown, MD 20874) by Quintiles/Expression Analysis (Durham, NC) using a custom isolation procedure. Total RNA from each plate well was transferred to a preamplification plate. Fluidigm's 96.96 Dynamic ArrayTM (Fluidigm, Amsterdam, the Netherlands) technology was used for gene expression analyses by quantitative reverse transcription polymerase chain reaction (qRT-PCR, performed by Quintiles/Expression Analysis, Durham, NC)89. Standard TaqManTM Assays (Applied Biosystems/ThermoFisher Scientific, Foster City, CA) were used to assess the expression of 93 genes selected based on their selectivity and sensitivity to important hepatic receptors known to be modulated by environmental chemicals; importance in human hepatocyte functionality; and hepatotoxicity. […]

Signal transducer and activator of transcription 3 (Homo sapiens), sequence (P40763 whole entry, looked up): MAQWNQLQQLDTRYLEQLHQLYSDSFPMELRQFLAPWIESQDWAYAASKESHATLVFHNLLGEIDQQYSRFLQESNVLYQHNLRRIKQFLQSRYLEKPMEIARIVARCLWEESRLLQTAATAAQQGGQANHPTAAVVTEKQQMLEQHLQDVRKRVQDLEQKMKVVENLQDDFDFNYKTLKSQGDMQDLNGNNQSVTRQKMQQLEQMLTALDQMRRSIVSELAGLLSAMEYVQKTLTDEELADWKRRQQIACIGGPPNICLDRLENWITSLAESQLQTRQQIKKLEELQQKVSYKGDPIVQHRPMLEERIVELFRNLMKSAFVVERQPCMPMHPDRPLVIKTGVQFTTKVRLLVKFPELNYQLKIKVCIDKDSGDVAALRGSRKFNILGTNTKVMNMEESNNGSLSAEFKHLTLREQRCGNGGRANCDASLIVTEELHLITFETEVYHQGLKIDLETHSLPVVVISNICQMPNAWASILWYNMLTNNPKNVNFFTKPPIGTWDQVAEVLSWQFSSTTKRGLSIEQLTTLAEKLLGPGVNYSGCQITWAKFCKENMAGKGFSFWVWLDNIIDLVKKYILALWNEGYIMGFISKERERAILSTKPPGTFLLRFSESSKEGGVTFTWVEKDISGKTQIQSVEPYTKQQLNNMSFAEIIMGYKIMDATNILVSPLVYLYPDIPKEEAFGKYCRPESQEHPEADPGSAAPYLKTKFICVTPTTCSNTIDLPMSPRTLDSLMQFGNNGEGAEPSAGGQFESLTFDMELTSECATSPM

| Compound | outcome |
| --- | --- |
| CCOP(=S)(OCC)SCSCC | inactive |
| Cc1ccc(N)cc1N | inactive |
| CC(Cc1ccc(OCC(=O)O)cc1)NCC(O)c1csc(C(F)(F)F)n1 (stereo not given) | inactive |
| c1ccc(OP(Oc2ccccc2)Oc2ccccc2)cc1 | inactive |
| CSC(C)(C)C=NO | inactive |
| CC(C)(C)OOC(C)(C)C | inactive |
| CCOc1ccc(C(C)(C)COCc2cccc(Oc3ccccc3)c2)cc1 | inactive |
| ClC(Cl)(Cl)c1ccccc1 | inactive |
| c1nc[nH]n1 | inactive |
| Nc1cc2c3c(c1)C(c1ccccc1)=N[C@@H](NC(=O)c1cccnc1)C(=O)N3CC2 | inactive |
| Cc1ccc([N+](=O)[O-])cc1C | inactive |
| CCC(C)(C)c1ccc(O)cc1 | inactive |
| CC(C)(C)c1ccc(O)cc1 | inactive |
| CC(Cl)(Cl)C(=O)O | inactive |
| c1ccc2c(c1)Nc1ccccc1S2 | inactive |
| ClC1=C(Cl)C2(Cl)C3C(Cl)C(Cl)CC3C1(Cl)C2(Cl)Cl (stereo not given) | inactive |
| CCCN(CCC)c1c([N+](=O)[O-])cc(C(C)C)cc1[N+](=O)[O-] | inactive |
| O=[N+]([O-])c1ccccc1 | inactive |
| O=P1(N(CCCl)CCCl)NCCCO1 (stereo not given) | inactive |
| Nc1ccc(Cl)cc1 | inactive |

| Compound | outcome |
| --- | --- |
| CCCCCCCc1ccc(O)cc1 | inactive |
| Cc1cccc(N)c1 | inactive |
| Nc1ccc2ccccc2c1 | inactive |
| CCCCc1ccccc1 | inactive |
| CCCCN(CCCC)N=O | inactive |
| CCN(CC)c1ccccc1 | inactive |
| c1cc2c3c(cccc3c1)CC2 | inactive |
| CCC1(c2ccccc2)C(=O)N=C(O)NC1=O (stereo not given) | inactive |
| O=C(O)C(Cl)Cl | inactive |
| CCNc1nc(Cl)nc(NC(C)(C)C)n1 | inactive |
| CCOS(=O)(=O)OCC | inactive |
| [N-]=[N+]=[N-] | inactive |
| OCC1CO1 (stereo not given) | inactive |
| O=C(O)C1C(C(=O)O)C2(Cl)C(Cl)=C(Cl)C1(Cl)C2(Cl)Cl (stereo not given) | inactive |
| Cc1ccc(O)cc1C | inactive |
| CCOC(=O)c1ccccc1C(=O)OCC | inactive |
| CCOP(=S)(Oc1ccc([N+](=O)[O-])cc1)c1ccccc1 (stereo not given) | inactive |
| O=P(Oc1ccccc1)(Oc1ccccc1)Oc1ccccc1 | inactive |
| COCCOCCO | inactive |
| ClC(Cl)c1ccccc1 | inactive |
